From PubChem BioAssay AID1159580 (chemical genetic matrix, 2015)
Out of some 5,500 compounds screened, about 2,000 (36%) were called active. Another 18% or so got no clear call; they are omitted. Rule as the data show it: active = normalized growth mostly below about 0.91 (no sharp cut-off); inconclusive = no clear call, values can overlap the other calls; inactive = mostly above about 0.92. Some of the results follow.

Experiment: chemical genetic growth profiling, strain panel (AID 1159580);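 also: tested at 20 µM; growth read once vehicle control cultures reached saturation at 30 °C; 1 = growth at the plate median or of vehicle wells; lower values mean less growth of the strain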
Conditions: growth OD

Measured: normalized growth

NC(=O)N/N=C\c1ccc([N+](=O)[O-])o1
inactive: S. cerevisiae deletion strains, locus YJR066W, strain TOR1, hits give low values 0.911 | S. cerevisiae deletion strains, locus YKL009W, strain mrt4, hits give low values 0.979 | S. cerevisiae deletion strains, locus YKL068W, hits give low values 0.994 | S. cerevisiae deletion strains, locus YKL085W, strain MDH1 (second series), hits give low values 0.987 | S. cerevisiae deletion strains, locus YKL085W, strain MDH1, hits give low values 0.987 | S. cerevisiae deletion strains, locus YKL160W, strain elf1, hits give low values 0.983 | S. cerevisiae deletion strains, locus YKL190W, strain CNB1, hits give low values 1.02 | S. cerevisiae deletion strains, locus YKR001C, strain vps1, hits give low values 0.95 | S. cerevisiae deletion strains, locus YKR026C, strain gcn3, hits give low values 1 | S. cerevisiae deletion strains, locus YKR091W, strain srl3, hits give low values 0.991 | S. cerevisiae deletion strains, locus YLL001W, strain dnm1, hits give low values 0.995 | S. cerevisiae deletion strains, locus YLL026W, hits give low values 0.999 | S. cerevisiae deletion strains, locus YLL041C, strain sdh2, hits give low values 0.995 | S. cerevisiae deletion strains, locus YLR027C, strain aat2, hits give low values 1 | S. cerevisiae deletion strains, locus YLR039C, strain RIC1, hits give low values 1.03 | S. cerevisiae deletion strains, locus YLR058C, strain SHM2, hits give low values 0.994 | S. cerevisiae deletion strains, locus YLR102C, strain apc9, hits give low values 0.984 | S. cerevisiae deletion strains, locus YLR113W, strain HOG1, hits give low values 1 | S. cerevisiae deletion strains, locus YLR221C, strain rsa3, hits give low values 0.975 | S. cerevisiae deletion strains, locus YLR258W, strain gsy2, hits give low values 0.998 | S. cerevisiae deletion strains, locus YLR262C, strain YPT6 (second series), hits give low values 1.01 | S. cerevisiae deletion strains, locus YLR262C, strain YPT6, hits give low values 1.03 | S. cerevisiae deletion strains, locus YLR268W, strain sec22, hits give low values 0.969 | S. cerevisiae deletion strains, locus YLR320W, strain mms22, hits give low values 0.98 | S. cerevisiae deletion strains, locus YLR330W, strain CHS5, hits give low values 0.998 | S. cerevisiae deletion strains, locus YLR342W, strain FKS1 (second series), hits give low values 1.03 | S. cerevisiae deletion strains, locus YLR342W, strain FKS1, hits give low values 1 | S. cerevisiae deletion strains, locus YLR357W, strain rsc2, hits give low values 0.97 | S. cerevisiae deletion strains, locus YLR370C, strain arc18, hits give low values 0.997 | S. cerevisiae deletion strains, locus YLR371W, strain rom2, hits give low values 0.986 | S. cerevisiae deletion strains, locus YLR384C, strain iki3, hits give low values 1.01 | S. cerevisiae deletion strains, locus YLR418C, strain cdc73, hits give low values 0.904 | S. cerevisiae deletion strains, locus YML016C, strain PPZ1, hits give low values 1 | S. cerevisiae deletion strains, locus YML032C, strain rad52, hits give low values 0.938 | S. cerevisiae deletion strains, locus YML120C, strain ndi1, hits give low values 1.02 | S. cerevisiae deletion strains, locus YML124C, strain tub3, hits give low values 0.993 | S. cerevisiae deletion strains, locus YMR058W, strain fet3, hits give low values 0.961 | S. cerevisiae deletion strains, locus YMR078C, strain ctf18, hits give low values 0.994 | S. cerevisiae deletion strains, locus YMR125W, strain sto1, hits give low values 0.993 | S. cerevisiae deletion strains, locus YMR129W, hits give low values 1 | S. cerevisiae deletion strains, locus YMR205C, strain PFK2, hits give low values 1.02 | S. cerevisiae deletion strains, locus YMR223W, strain ubp8, hits give low values 0.97 | S. cerevisiae deletion strains, locus YMR231W, strain pep5, hits give low values 0.993 | S. cerevisiae deletion strains, locus YMR307W, strain GAS1, hits give low values 1.01 | S. cerevisiae deletion strains, locus YNL067W, strain RPL9B, hits give low values 1.01 | S. cerevisiae deletion strains, locus YNL071W, strain lat1, hits give low values 0.99 | S. cerevisiae deletion strains, locus YNL128W, strain TEP1, hits give low values 1.03 | S. cerevisiae deletion strains, locus YNL153C, strain GIM3, hits give low values 1.01 | S. cerevisiae deletion strains, locus YNL183C, strain NPR1, hits give low values 0.919 | S. cerevisiae deletion strains, locus YNL209W, strain ssb2, hits give low values 0.994 | S. cerevisiae deletion strains, locus YNL233W, strain BNI4, hits give low values 0.998 | S. cerevisiae deletion strains, locus YNL248C, strain rpa49, hits give low values 0.967 | S. cerevisiae deletion strains, locus YNL250W, strain rad50, hits give low values 0.97 | S. cerevisiae deletion strains, locus YNL271C, strain bni1, hits give low values 0.999 | S. cerevisiae deletion strains, locus YNL298W, strain CLA4, hits give low values 0.986 | S. cerevisiae deletion strains, locus YNL307C, strain MCK1, hits give low values 0.995 | S. cerevisiae deletion strains, locus YNL322C, strain KRE1 (second series), hits give low values 0.997 | S. cerevisiae deletion strains, locus YNR049C, strain mso1, hits give low values 0.995 | S. cerevisiae deletion strains, locus YNR052C, strain pop2, hits give low values 0.989 | S. cerevisiae deletion strains, locus YOL006C, strain TOP1, hits give low values 1.06 | S. cerevisiae deletion strains, locus YOL012C, strain htz1 0.96 | S. cerevisiae deletion strains, locus YOL147C, strain pex11, hits give low values 0.988 | S. cerevisiae deletion strains, locus YOR001W, strain rrp6, hits give low values 1.01 | S. cerevisiae deletion strains, locus YOR061W, strain CKA2, hits give low values 0.994 | S. cerevisiae deletion strains, locus YOR069W, strain VPS5, hits give low values 1 | S. cerevisiae deletion strains, locus YOR070C, strain gyp1, hits give low values 0.998 | S. cerevisiae deletion strains, locus YOR080W, strain dia2, hits give low values 1.01 | S. cerevisiae deletion strains, locus YOR083W, strain WHI5, hits give low values 0.963 | S. cerevisiae deletion strains, locus YOR106W, strain vam3, hits give low values 0.983 | S. cerevisiae deletion strains, locus YOR136W, strain idh2, hits give low values 0.984 | S. cerevisiae deletion strains, locus YOR144C, strain elg1, hits give low values 0.989 | S. cerevisiae deletion strains, locus YOR184W, strain ser1, hits give low values 0.989 | S. cerevisiae deletion strains, locus YOR231W, strain MKK1, hits give low values 0.95 | S. cerevisiae deletion strains, locus YOR265W, strain rbl2, hits give low values 0.996 | S. cerevisiae deletion strains, locus YOR270C, strain vph1, hits give low values 0.972 | S. cerevisiae deletion strains, locus YOR290C, strain snf2, hits give low values 0.986 | S. cerevisiae deletion strains, locus YOR316C, strain cot1, hits give low values 0.992 | S. cerevisiae deletion strains, locus YPL051W, strain arl3, hits give low values 0.966 | S. cerevisiae deletion strains, locus YPL078C, strain atp4, hits give low values 0.991 | S. cerevisiae deletion strains, locus YPL106C, strain sse1, hits give low values 0.956 | S. cerevisiae deletion strains, locus YPL240C, strain hsp82, hits give low values 1.01 | S. cerevisiae deletion strains, locus YPL241C, strain CIN2, hits give low values 1.01 | S. cerevisiae deletion strains, locus YPL256C, strain CLN2, hits give low values 0.982 | S. cerevisiae deletion strains, locus YPR119W, strain clb2, hits give low values 0.987 | S. cerevisiae deletion strains, locus YPR141C, strain kar3, hits give low values 0.993 | S. cerevisiae deletion strains, locus YPR163C, strain tif3, hits give low values 0.992 | S. cerevisiae deletion strains, locus YPR167C, strain met16, hits give low values 0.987 | S. cerevisiae deletion strains, strain wtn01, hits give low values 0.97 | S. cerevisiae strains, strain wild type, hits give low values 1.03
